RecA intein inh – blocks M. tuberculosis RecA intein splicing. P9WHJ3. cell-free RecA intein splicing, fluorescence. inhibition, % (concentration not given with the values). hit rate 0.75% among 290,000; in the data active means inhibition above about 30%;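 further: 0% = vehicle wells and 100% = reference inhibitor control wells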
CCHF vOTU inh – CCHFV vOTU protease inhibition | Pep-AMC fluorescence | inhibition, % at 11.5 µM | hit rate 0.55% among 370,000; in the data active means inhibition above about 30%; further: 0% = vehicle wells with enzyme and 100% = no enzyme wells
3CLpro inhibitor – SARS-CoV 3CLpro protease inhibition; P0C6X7; inhibition, % at 6 µM; AID 1706; recombinant SARS-CoV 3CLpro, quenched FRET peptide cleavage; hit rate 0.14% among 290,000; in the data active means inhibition above about 12%
VHR inh abs – blocks human VHR1 dual specificity phosphatase | hit rate 0.52% among 290,000 | AID 1654 | inhibition, % at 13.3 µM | recombinant VHR phosphatase, pNPP absorbance | P51452; in the data active means inhibition above about 50%
Target sequence (P51452 whole entry, looked up): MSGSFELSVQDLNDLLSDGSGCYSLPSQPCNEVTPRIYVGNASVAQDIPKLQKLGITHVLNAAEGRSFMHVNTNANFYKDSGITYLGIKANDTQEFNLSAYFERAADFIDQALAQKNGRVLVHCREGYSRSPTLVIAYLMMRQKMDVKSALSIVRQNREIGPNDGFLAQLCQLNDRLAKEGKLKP
The depositor's hits bear a star; . = not tested or not shown. Rows were chosen to be rich in hits. Some 1.5% of all compounds tested hit in one or more screens of this group.

SMILES	RecA intein inh	CCHF vOTU inh	3CLpro inhibitor	VHR inh abs
Cc1ccc2sc(-c3ccc(NC(=O)CCN4C(=O)c5ccccc5C4=O)cc3)nc2c1	-2.7	-18.7	2.4	53.8*
Cc1ccc(S(=O)(=O)Cc2ccc(C(=O)N3CCc4ccccc4C3)o2)cc1	2.4	0.1	0.1	54.5*
Cc1cc(=O)n(C)c2ccccc12	3.6	0.2	3.5	2.0
COc1ccc(CCNC(=O)CN2C(=O)NC3(CCCCC3C)C2=O)cc1 (stereo not given)	.	-7.0	.	.
CCCc1c(-c2cccc(F)c2)ncn1CCc1ccccc1OC	.	19.9	.	.
C#CC(C)(C)NC(=O)c1sccc1Oc1ccc(F)cc1[N+](=O)[O-]	-7.2	-13.2	0.3	33.3
Cc1cc2ncn(CC3CC3(Cl)Cl)c2cc1C (stereo not given)	2.0	4.1	3.1	-10.5
CCCNC(=O)Cn1c(=O)n(CC(=O)N2CCCCC2)c(=O)c2sccc21	2.5	8.2	1.0	55.5*
O=[N+]([O-])c1cccc2c([As](=O)(O)O)cccc12	35.3*	10.1	-2.2	122.1
COc1cc(C2C(C#N)=C(N)Oc3n[nH]c(-c4ccncc4)c32)cc(OC)c1OC (stereo not given)	-3.9	1.3	-1.1	38.4
CCCc1nc(SCC(=O)N2CCc3ccccc3C2)c2ccccc2n1	32.1*	-6.8	3.7	27.6
CC1(C)Cc2nc(-c3ccccc3)nc(SCC(=O)N3CCOCC3)c2CO1	0.8	-4.4	-5.4	38.7
Cc1ccc(C(C)CCN2CCC(n3nccc3NC(=O)c3ccccc3)CC2)o1 (stereo not given)	2.7	10.3	-4.5	52.8*
CCN(C(=O)CSc1nnc(CNc2cccc(OC)c2)n1C1CCCCC1)C1CCS(=O)(=O)C1 (stereo not given)	1.0	4.7	-3.8	54.9*
CC(=O)N1CCN=C1SCc1ccc(Br)cc1	6.2	9.5	2.1	53.3*
COC(=O)CCCCCN1C(=O)/C(=C\c2ccncc2)SC1=S	33.9*	-9.5	1.9	28.9
COc1ccc(Cc2c(C(C)(C)C)nc3ccc(Cl)cn23)c(C)c1	.	4.8	.	.
CCOc1ccc(C(=O)Nc2ccc3c(c2)OCCO3)cc1OC	-0.5	-10.3	6.0	-8.3
Cc1ccc(NC(=O)C2CC(=O)N/C(=N/N=C/c3ccco3)S2)cc1 (stereo not given)	-3.5	0.3	1.7	57.9*
CC(C)c1ccc(/C=N/NC(=O)c2nnn(-c3nonc3N)c2CSC2=NCCS2)cc1	33.8*	-2.0	-2.3	-0.1
CCc1ccc(N(CC(=O)NCc2ccc3c(c2)OCO3)C(=O)c2csnn2)cc1	.	6.1	-1.8	52.9*
COc1cc(Cl)ccc1OCc1cc(C(=O)N2C[C@H]3CC[C@H]2C3)no1	2.3	13.6	2.1	53.3*
Cc1cc(N2CCN(C(=O)c3ccco3)CC2)n2ncnc2n1	-2.8	-2.4	0.6	0.9
S=C(NCCCN1CCOCC1)Nc1ccc(Cl)cc1Cl	4.8	-13.2	3.5	55.4*
Cc1cc(N/C(=C\C(=O)c2ccccc2)c2ccccc2)ccc1Br	.	-8.3	.	.
SMILES	RecA intein inh	CCHF vOTU inh	3CLpro inhibitor	VHR inh abs
Nc1cc(N)nc(SCC(=O)Nc2ccc3c(c2)OCCCO3)n1	-1.1	-11.2	-0.7	-8.3
COc1ccc(NS(=O)(=O)c2cccc3nsnc23)cc1OC	-1.2	-4.7	3.3	51.2*
Cc1cc(-c2csc(NC(=O)c3ccc(=O)[nH]c3)n2)c(C)n1Cc1ccco1	1.6	-11.2	2.8	111.6*
Cc1cccn2cc(COc3cccc([N+](=O)[O-])c3)nc12	1.5	5.7	-4.7	25.1
Cc1ccc(C(=O)OCC(=O)N2C(C)CCCC2C)cc1S(=O)(=O)N1CCOCC1 (stereo not given)	0.2	10.5	.	.
S=C(NCc1ccncc1)Nc1ccccc1	12.8	-9.6	-0.1	19.1
O=C(CN1C(=O)COc2ccccc21)N1CCCC1	-3.0	-6.0	-0.1	55.5*
CC(Oc1ccc2c3c(c(=O)oc2c1)CCCC3)C(=O)NCCCn1ccnc1 (stereo not given)	2.9	1.4	-2.1	57.9*
O=[N+]([O-])c1ccc(COc2cccc(CNc3ccc(F)cc3)c2)cc1	11.1	-8.3	4.0	14.7
CCNC(=O)NC(=O)C(C)N1C(=O)NC(c2ccccc2)(c2ccccc2)C1=O (stereo not given)	.	11.8	1.8	55.2*
COCCCNC(=S)N(CCO)Cc1cc2cc3c(cc2[nH]c1=O)OCO3	-0.4	-12.4	-0.2	51.5*
COc1ccc(C)cc1CN1C(=O)c2ccccc2C1=O	3.8	6.9	-4.2	53.0*
CN(Cc1c(F)cccc1Cl)C(=O)c1ccc2ccccc2n1	1.3	-1.8	-2.8	-7.7
Cc1ccc(CS(=O)(=O)CCC(=O)NCCCN2CCCC2)cc1	1.2	5.6	-2.1	51.0*
Cc1ccc(-n2nc3c(=O)n(CC(=O)NCc4ccc(C)o4)nc(C)c3c2C)cc1	0.5	-5.0	-4.3	52.7*
O=C(O)CN1C(=O)/C(=C\c2ccc(OC(=O)c3ccco3)cc2)SC1=S	30.3*	14.0	0.2	-11.4
Cc1cc(NC(=O)COc2ccc3ccccc3c2Br)no1	.	-1.7	.	.
COc1ccc(NC(=O)CN2CCN(CC(=O)Nc3ccccc3Cl)CC2)cc1Cl	0.9	6.2	0.1	50.8*
COc1ccc(CN(CCN2CCOCC2)C(=O)c2cccc(F)c2F)cc1OC	.	-5.4	.	.
O=C(O)c1ccc(/C=C(\c2nc3ccccc3[nH]2)c2nc3ccccc3s2)cc1	38.9*	17.9	1.6	-0.1
CCn1c(O)c(N=NC(=O)CNC(=O)/C=C/c2ccco2)c2ccccc21	0.7	3.3	-1.2	-20.3
O=C(CCCN1C(=O)S/C(=C\C=C\c2ccccc2)C1=O)Nc1ccc(C(=O)O)cc1	30.3*	11.4	1.1	11.5
Cc1ccc(C)c(N2CCN(C(=O)c3ccc(Cn4c(=O)[nH]c5ccccc5c4=O)cc3)CC2)c1	13.4	-1.9	0.2	51.2*
COc1cc2c(cc1OC)C(C)N(C(=O)c1cc3ccccc3o1)CC2 (stereo not given)	-3.6	3.7	-1.0	50.8*
COc1ccc(Cl)cc1NC(=O)CN1C(=O)NC(Cc2c[nH]c3ccccc23)C1=O (stereo not given)	.	-21.7	.	.
SMILES	RecA intein inh	CCHF vOTU inh	3CLpro inhibitor	VHR inh abs
CCC(C)NC(=O)c1ccc2c(c1)S(=O)(=O)c1ccccc1C2=O (stereo not given)	-2.8	7.0	-6.5	55.5*
CC(C)C(C(=O)NCc1ccco1)N(Cc1ccco1)C(=O)CNS(=O)(=O)c1ccccc1 (stereo not given)	3.3	1.4	-0.3	7.4
CCOc1ccccc1C(=O)Oc1cc(C)[nH]c(=O)c1[N+](=O)[O-]	-2.7	-0.3	-0.5	9.5
O=C(CNC(=O)c1cccc(F)c1)OCC(=O)N1CCCCC1	0.2	0.6	5.0	50.8*
Cc1ccc(N(C)c2nc(N)nc(N)c2N=O)cc1	.	60.7*	.	.
Cc1ccc(S(=O)(=O)CC(O)COc2ccc(C#N)cc2)cc1 (stereo not given)	-1.4	-4.3	-2.0	31.2
Cc1ccc(C)c(NC(=O)c2ccc(CS(=O)(=O)Cc3ccccc3C)o2)c1	.	-6.2	.	.
C[N+](C)(C)CCCCCC[N+](C)(C)C	-1.7	-5.3	.	.
CC(CCc1ccccc1)NC(=O)c1ccc(NC(=O)c2cccc(Br)c2)cc1 (stereo not given)	1.9	11.1	-1.3	28.6
Cc1nc2c(C)cccc2c(SC(=N)N)c1CC=C(Cl)Cl	0.5	-2.1	0.9	-14.6
COc1cc(C(=O)NCCNc2nc3ccc(C)cc3cc2C#N)cc(OC)c1OC	-14.1	-10.5	2.1	6.5

Source: PubChem BioAssay
